# Activity calls are given as the source filed them. The calls were made as follows: active = hit-call score of the fitted dose curve at least 0.9, where 1 is the maximum; inactive = score below 0.9.
# Assay: ATG_NFI_CIS: Attagene CIS-FACTORIAL HepG2 Assay for human Nuclear Factor I (NFI) (AID 2282989)
# Conditions: HepG2 cis-regulatory reporter, NFI response element transcription; actives raise or lower the signal
# Procedure: ATG_CIS is a cell-based, multiplexed-readout assay that uses HepG2, a human liver cell line, with measurements taken at 24 hours after chemical dosing in a 24-well plate.ATG_NFI_CIS is one of 52 assay component(s) measured or calculated from the ATG_CIS assay. It is designed to make measurements of mRNA induction, a form of inducible reporter, as detected with fluorescence intensity signals by Reverse transcription polymerase chain reaction (RT-PCR) and Capillary electrophoresis technology.Data from the assay component ATG_NFI_CIS was analyzed into 1 assay endpoint. This assay endpoint, ATG_NFI_CIS, was analyzed with bidirectional fitting relative to DMSO as the negative control and baseline of activity. Using a type of inducible reporter, measures of mRNA for gain or loss-of-signal activity can be used to understand the reporter gene at the transcription factor-level as they relate to the gene NFIA. Furthermore, this assay endpoint can be referred to as a primary readout, because this assay has produced multiple assay endpoints where this one serves a reporter gene function. To generalize the intended target to other relatable targets, this assay endpoint is annotated to the dna binding intended target family, where the subfamily is nuclear factor I.
# Human liver HepG2 cells are transiently transfected with multiple reporter transcription units (MRTUs) in 6-well plates using FuGene 6 reagent (Roche; 3 ml FuGene/1 mg DNA). The MRTU constructs are regulated by a cis-regulating element (promoter). […] A major difference between the CIS and TRANS system is that in CIS activities of endogenous TFs are measured, whereas the TRANS assay evaluates changes in activities of exogenous, chimeric NR-Gal4 proteins. […] At the end of 24 hour incubation, total RNA was isolated using TriZol reagent (Invitrogen). The isolated RNA is then reverse-transcribed using oligo(dT) primer and Mo-MLV reverse transcriptase (Invitrogen) with DNAse I (Ambion) treatment for 30 min. The one-tenth of the produced cDNA was amplified by PCR using Taq DNA polymerase (Invitrogen) and two reporter sequence-specific primers. The PCR products were fluorescently labeled by primer extension with 6-arboxyfluorescein (6-FAM) 5'-labeled reporter sequence-specific primer (2 min at 95 C, 20 s at 68 C and 10 min at 72 C) and these products were digested with 5U of HpaI (New England Biolabs) for 2h at 37 C. The fragments were purified using Qiaquick PCR columns (Qiagen), analyzed on an ABI 3130xL genetic analyzer (Applied Biosystems) with peak positions identified by using a set of X-rhodamine (ROX)-labeled MapMarker1000 molecular weight standards (BioVentures). The raw capillary electrophoresis data was processed using Attagraph software (Attagene).
Compound,outcome,AC50
Cc1nc(-c2ccccn2)ncc1C(=O)Nn1cc(C)c2cc(F)ccc21,inactive,
O=S(=O)(O)CCC(F)(F)C(F)(F)C(F)(F)C(F)(F)C(F)(F)C(F)(F)F,inactive,
NC(N)=O,inactive,
OCCNCCO,inactive,
CCCC(CCC)C(=O)O,inactive,
CCN(CC)C(=S)SSC(=S)N(CC)CC,,158 µM (active)
C[Si](C)(C)C(F)(F)C(F)(F)C(F)(F)F,inactive,
O=c1[nH]cnc2c1ncn2[C@H]1CC[C@@H](CO)O1,inactive,
O=C(O)c1cccc(C[C@@H]2COc3ccc(OCc4nc5cc(F)ccc5s4)cc3[C@@H]2O)c1,inactive,
c1ccc(C(O[C@@H]2CCCN(CCc3ccc4c(c3)OCO4)C2)c2ccccc2)cc1,inactive,
C[C@@H](Oc1ccc(CNC(=O)c2cccnc2Oc2ccc3c(c2)OCO3)c(F)c1)C(=O)O,inactive,
CNC(C)=O,inactive,
CC[C@H](C)C(=O)O[C@H]1C[C@H](O)C=C2C=C[C@H](C)[C@H](CC[C@@H](O)C[C@@H](O)CC(=O)O)[C@H]21,inactive,
CCOC(N)=O,inactive,
CCc1ccc(O)c(C(C)(C)C)c1,inactive,
O=C(O)CO,inactive,
OC(Cn1cncn1)(Cn1cncn1)c1ccc(F)cc1F,inactive,
FC(F)C(F)(F)COCC1CO1 (stereo not given),inactive,
CCCCCOC(C)=O,inactive,
FC(F)(F)COC(OCC(F)(F)F)OCC(F)(F)F,inactive,

Compound,outcome,AC50
Cc1nccn1-c1ccc(Sc2cccc(C3(C(N)=O)CCOCC3)c2)cc1,,2.39 µM (active)
S=P(N1CC1)(N1CC1)N1CC1,inactive,
O=C(N[C@H](CO)[C@H](O)c1ccc([N+](=O)[O-])cc1)C(Cl)Cl,inactive,
COS(C)(=O)=O,inactive,
C[C@]12C=CC(=O)C=C1CC[C@H]1[C@@H]3C[C@@H](O)[C@](O)(C(=O)CO)[C@@]3(C)C[C@H](O)[C@@]12F,inactive,
COc1cc2c(c(OC)c1OC)-c1ccc(OC)c(=O)cc1[C@@H](NC(C)=O)CC2,inactive,
NNC(=O)c1ccncc1,inactive,
CC(C)CCCCCCOC(=O)C1CCCCC1C(=O)OCCCCCCC(C)C (stereo not given),inactive,
c1ccc2cc3ccccc3cc2c1,inactive,
FC(F)(F)C(F)(F)C(F)(F)C(F)(F)C(F)(F)C(F)(F)I,inactive,
CCCCCCCCCCCCCCCCOS(=O)(=O)O,,24.6 µM (active)
c1ccc2c(c1)-c1cccc3c1c-2cc1ccccc13,inactive,
COc1cc(C(C)C)c2c(c1)S(=O)(=O)N(COc1cc(=O)n3cccc(OCCN4CCCCC4)c3n1)C2=O,,3.64 µM (active)
OC[C@H]1O[C@@](CO)(O[C@H]2O[C@H](CO)[C@@H](O)[C@H](O)[C@H]2O)[C@@H](O)[C@@H]1O,inactive,
COCc1nnc(-c2ccc[n+]([O-])c2)n1-c1c(Cl)c(Cl)cc2[nH]c(=O)c(=O)[nH]c12,inactive,
O=S1(=O)CCCO1,inactive,
OC[C@H]1O[C@@H]2O[C@H]3[C@H](O)[C@@H](O)[C@@H](O[C@H]4[C@H](O)[C@@H](O)[C@@H](O[C@H]5[C@H](O)[C@@H](O)[C@@H](O[C@H]6[C@H](O)[C@@H](O)[C@@H](O[C@H]7[C@H](O)[C@@H](O)[C@@H](O[C@H]1[C@H](O)[C@H]2O)O[C@@H]7CO)O[C@@H]6CO)O[C@@H]5CO)O[C@@H]4CO)O[C@@H]3CO,inactive,
O=C(O)c1ccc2c(c1)nc(C(=O)NC1CCN(C3CC3)CC1)n2Cc1cc(-c2ccc(Cl)s2)on1,inactive,
c1ccc2ncccc2c1,inactive,
NC(=O)N1c2ccccc2C=Cc2ccccc21,inactive,
